{
  "source": "PubChem BioAssay (NCATS)",
  "key": {"[1]": {"assay": "qHTS of pediatric cancer cell lines to identify multiple opportunities for drug repurposing: Confirmatory screen for Rh30 cells (AID 1347126); further: nearly all actives have a fitted effect of over 55% in size; further: potency means the concentration at half of the fitted maximal effect", "method_in_brief": "(§1)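 Viability after 48 h compound treatment at 37C, 500-1,000 cells/well, read as ATP luminescence with CellTiter-Glo. Primary screens used 11-point (MIPE, 0.78 nM-46 µM) or 8-point (NPC, 0.59 nM-46 µM) final concentrations; follow-up screens used 11-point dilutions.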"}, "[2]": {"assay": "qHTS of pediatric cancer cell lines to identify multiple opportunities for drug repurposing: Confirmatory screen for Saos-2 cells (AID 1347127)", "method_in_brief": "as §1"}, "[3]": {"assay": "qHTS of pediatric cancer cell lines to identify multiple opportunities for drug repurposing: Confirmatory screen for OHS-50 cells (AID 1347128)", "method_in_brief": "as §1"}, "[4]": {"assay": "qHTS of pediatric cancer cell lines to identify multiple opportunities for drug repurposing: Confirmatory screen for SK-N-SH cells (AID 1347129)", "method_in_brief": "as §1"}, "[5]": {"test_system": "Zika virus NS2B-NS3 protease", "assay": "Primary screen GU AMC qHTS for Zika virus inhibitors (AID 1347154)", "method_in_brief": "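Unlinked Zika NS2B hydrophilic domain–NS3 protease complex at 25 nM in 10 mM Tris-HCl pH 8.0, 0.01% Tween 20, with an AMC peptide substrate. Fluorescence change (340/450 nm) over 15 min at room temperature, normalized to controls, fitted to 4-parameter Hill.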"}, "Furin (Homo sapiens)": {"molecular_target": "Furin (Homo sapiens) (UniProt P09958)", "sequence (P09958 whole entry, looked up)": "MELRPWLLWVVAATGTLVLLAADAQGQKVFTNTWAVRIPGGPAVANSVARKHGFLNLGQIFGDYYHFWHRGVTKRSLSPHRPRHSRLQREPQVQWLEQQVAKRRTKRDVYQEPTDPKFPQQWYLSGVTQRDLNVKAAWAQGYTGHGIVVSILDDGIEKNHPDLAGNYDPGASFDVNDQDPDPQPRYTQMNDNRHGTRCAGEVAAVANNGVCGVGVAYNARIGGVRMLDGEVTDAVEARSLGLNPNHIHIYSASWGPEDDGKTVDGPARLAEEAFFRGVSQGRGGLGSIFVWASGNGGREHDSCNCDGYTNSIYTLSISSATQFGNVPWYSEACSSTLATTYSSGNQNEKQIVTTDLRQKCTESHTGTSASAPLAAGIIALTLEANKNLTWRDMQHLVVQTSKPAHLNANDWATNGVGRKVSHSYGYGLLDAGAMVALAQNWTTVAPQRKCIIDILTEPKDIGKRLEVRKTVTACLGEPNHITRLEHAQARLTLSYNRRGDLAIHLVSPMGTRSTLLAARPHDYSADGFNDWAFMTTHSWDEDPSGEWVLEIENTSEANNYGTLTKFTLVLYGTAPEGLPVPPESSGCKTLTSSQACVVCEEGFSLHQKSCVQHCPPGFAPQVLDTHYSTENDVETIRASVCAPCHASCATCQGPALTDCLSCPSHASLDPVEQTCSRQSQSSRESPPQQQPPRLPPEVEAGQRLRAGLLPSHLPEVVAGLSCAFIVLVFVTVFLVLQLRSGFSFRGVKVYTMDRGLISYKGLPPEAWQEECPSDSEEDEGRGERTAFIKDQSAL", "assay": "Furin counterscreen qHTS for Zika virus inhibitors (AID 1347149)", "method_in_brief": "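Fluorogenic cleavage of BOC-RVRR-AMC (2 microM final, Km ~15 µM) was monitored (ex 340, em 450 nm) at 37C after 15 min RT preincubation of 5 nM furin with compounds in HEPES pH 7.0 buffer with CaCl2 and Triton X-100. Percent inhibition was fitted to a 4-parameter Hill curve.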"}, "[6]": {"molecular_target": "N-terminal Xaa-Pro-Lys N-methyltransferase 1 (Homo sapiens) (UniProt Q9BV86)", "sequence (Q9BV86 whole entry, looked up)": "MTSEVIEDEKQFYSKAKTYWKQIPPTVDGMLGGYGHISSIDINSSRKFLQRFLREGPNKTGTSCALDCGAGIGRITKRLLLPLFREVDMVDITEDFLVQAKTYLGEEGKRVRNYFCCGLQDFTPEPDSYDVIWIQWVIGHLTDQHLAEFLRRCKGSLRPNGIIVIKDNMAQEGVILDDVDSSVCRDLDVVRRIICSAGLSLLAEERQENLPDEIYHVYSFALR", "assay": "qHTS Assay for Inhibitors of N-terminal methyltransferase 1 (NTMT1): LOPAC validation of the NTMT1 SAHH-coupled ThioGlo3 Assay (AID 1347143)", "method_in_brief": "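Recombinant human NTMT1 (125nM) was pre-incubated 1 min at room temperature with compounds over a concentration range, then a mix of 100uM SAM, 10uM SAHH and 15uM ThioGlo3 (concentrations in added reagent) was added. ThioGlo3 fluorescence (ex 340/em 450nm) after 30 min was normalized to the initial reading.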"}, "[7]": {"test_system": "Zika virus NS2B-NS3 protease (unlinked)", "assay": "Optimization of GU AMC qHTS for Zika virus inhibitors: Unlinked NS2B-NS3 protease assay (AID 1347151)", "method_in_brief": "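Percent inhibition is derived from the 15-min change in AMC fluorescence, normalized against no-inhibitor and no-enzyme controls, then fitted to a 4-parameter Hill curve. Aprotinin was the intraplate control.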"}},
  "note": "Results filed as inconclusive are left out. A call without a number means that no potency is given here. Active and inactive are the calls of the source. The call rests on the fitted dose curve; in most records, active means well fitted curve in the direction sought with a large enough effect; inconclusive means small, poorly fitted or top-dose-only effect, or another doubt; inactive means no such curve, though single readings can be large; an effect the other way counts as inactive or inconclusive. Wherever potency is given: potency means the concentration at half of the fitted maximal effect.",
  "data": [
    {"smiles": "Cc1ccccc1-n1c(Cn2cnc3c(N)ncnc32)nc2cccc(C)c2c1=O", "values": [
      {"measurement": "Potency", "setting": "[1]", "value": "inactive"},
      {"measurement": "Potency", "setting": "[2]", "value": "inactive"},
      {"measurement": "Potency", "setting": "[3]", "value": "inactive"},
      {"measurement": "Potency", "setting": "[4]", "value": "inactive"},
      {"measurement": "Potency", "setting": "[5]", "value": "inactive"}
    ]},
    {"smiles": "CC1=C(O)C(=O)C=C2C1=CC=C1[C@@]2(C)CC[C@@]2(C)[C@@H]3C[C@](C)(C(=O)O)CC[C@]3(C)CC[C@]12C", "values": [
      {"measurement": "Potency", "setting": "[1]", "value": "1.85 µM (active)"},
      {"measurement": "Potency", "setting": "[2]", "value": "3.29 µM (active)"},
      {"measurement": "Potency", "setting": "[3]", "value": "2.61 µM (active)"},
      {"measurement": "Potency", "setting": "[4]", "value": "2.96 µM (active)"},
      {"measurement": "Potency", "setting": "Furin (Homo sapiens)", "value": "inactive"}
    ]},
    {"smiles": "CC(C)[C@]12O[C@@H]1[C@@H]1O[C@]13[C@]1(O[C@H]1C[C@@H]1C4=C(CC[C@@]13C)C(=O)OC4)[C@H]2O", "values": [
      {"measurement": "Potency", "setting": "[2]", "value": "0.0465 µM (active)"},
      {"measurement": "Potency", "setting": "[3]", "value": "0.104 µM (active)"},
      {"measurement": "Potency", "setting": "[4]", "value": "0.148 µM (active)"},
      {"measurement": "Potency", "setting": "[5]", "value": "inactive"}
    ]},
    {"smiles": "S=C(SSC(=S)N1CCCCC1)N1CCCCC1", "values": [
      {"measurement": "Potency", "setting": "[1]", "value": "36.9 µM (active)"},
      {"measurement": "Potency", "setting": "[4]", "value": "inactive"},
      {"measurement": "Potency", "setting": "[5]", "value": "inactive"}
    ]},
    {"smiles": "CC(C)(C)C(O)C(Oc1ccc(Cl)cc1)n1cncn1", "note": "(stereo not given)", "values": [
      {"measurement": "Potency", "setting": "[1]", "value": "inactive"},
      {"measurement": "Potency", "setting": "[2]", "value": "inactive"},
      {"measurement": "Potency", "setting": "[3]", "value": "inactive"},
      {"measurement": "Potency", "setting": "[4]", "value": "inactive"},
      {"measurement": "Potency", "setting": "[5]", "value": "inactive"}
    ]},
    {"smiles": "C[C@@H]1CC[C@@]2(OC1)O[C@H]1C[C@H]3[C@@H]4CC=C5C[C@@H](O[C@@H]6O[C@H](CO)[C@@H](O[C@@H]7O[C@@H](C)[C@H](O)[C@@H](O)[C@@H]7O)[C@H](O)[C@@H]6O[C@@H]6O[C@@H](C)[C@H](O)[C@@H](O)[C@@H]6O)CC[C@]5(C)[C@@H]4CC[C@]3(C)[C@@H]1[C@H]2C", "values": [
      {"measurement": "Potency", "setting": "[1]", "value": "4.14 µM (active)"},
      {"measurement": "Potency", "setting": "[2]", "value": "5.22 µM (active)"},
      {"measurement": "Potency", "setting": "[3]", "value": "5.22 µM (active)"},
      {"measurement": "Potency", "setting": "[4]", "value": "16.6 µM (active)"},
      {"measurement": "Potency", "setting": "[5]", "value": "inactive"}
    ]},
    {"smiles": "CC(=Cc1csc(C)n1)[C@@H]1C[C@H]2O[C@@H]2CCC[C@H](C)[C@@H](O)[C@@H](C)C(=O)C(C)(C)[C@@H](O)CC(=O)O1", "values": [
      {"measurement": "Potency", "setting": "[2]", "value": "0.0293 µM (active)"},
      {"measurement": "Potency", "setting": "[3]", "value": "0.0329 µM (active)"},
      {"measurement": "Potency", "setting": "[5]", "value": "inactive"}
    ]},
    {"smiles": "O=[N+]([O-])c1c(Cl)c(Cl)cc(Cl)c1Cl", "values": [
      {"measurement": "Potency", "setting": "[1]", "value": "inactive"},
      {"measurement": "Potency", "setting": "[4]", "value": "inactive"},
      {"measurement": "Potency", "setting": "Furin (Homo sapiens)", "value": "inactive"},
      {"measurement": "Potency", "setting": "[5]", "value": "inactive"}
    ]},
    {"smiles": "C[C@@H]1O[C@H](C[N+](C)(C)C)C[C@H]1O", "values": [
      {"measurement": "Potency", "setting": "[6]", "value": "inactive"},
      {"measurement": "Potency", "setting": "[7]", "value": "inactive"}
    ]},
    {"smiles": "C[N+]1(C)C2CCC1CC(OC(=O)C(CO)c1ccccc1)C2", "note": "(stereo not given)", "values": [
      {"measurement": "Potency", "setting": "[6]", "value": "inactive"},
      {"measurement": "Potency", "setting": "[7]", "value": "inactive"}
    ]},
    {"smiles": "Cc1c(C(=O)Nc2cccc(C(F)(F)F)c2)cc(-c2ccccc2)n1CCCN1CCOCC1", "values": [
      {"measurement": "Potency", "setting": "[3]", "value": "42.7 µM (active)"},
      {"measurement": "Potency", "setting": "[5]", "value": "inactive"}
    ]},
    {"smiles": "CC=C(C)C(=O)O[C@H]1C(C)=C2[C@@H]3OC(=O)[C@@](C)(O)[C@@]3(O)[C@@H](OC(=O)CCC)C[C@](C)(OC(C)=O)[C@@H]2[C@@H]1OC(=O)CCCCCCC", "values": [
      {"measurement": "Potency", "setting": "[4]", "value": "inactive"}
    ]},
    {"smiles": "O=C(N[C@H]1CN2CCC1CC2)c1ccc(Cl)cc1", "values": [
      {"measurement": "Potency", "setting": "[3]", "value": "10.4 µM (active)"},
      {"measurement": "Potency", "setting": "[6]", "value": "inactive"},
      {"measurement": "Potency", "setting": "[7]", "value": "inactive"},
      {"measurement": "Potency", "setting": "[5]", "value": "inactive"}
    ]}
  ]
}
